Measured values taken from PubChem BioAssay (Tox21).
A number with no mark means an inactive call. Results filed as inconclusive are left out. Entries that show only a call come without a potency. Active and inactive are the calls of the source. Unless noted, calls follow the shape of the dose curve; as a rule, active = well fitted curve in the direction sought with a large enough effect in the repeat runs; inconclusive = weak or mixed curves; inactive = no such curve, though single readings can be large; an effect the other way counts as inactive or inconclusive.

Assays:
[1] = qHTS assay to identify small molecule agonists of H2AX - cell viability counter screen (AID 1224847; calls by dose curve; also: nearly all actives have a fitted effect of over 30% in size; also: potency is read from the fitted curve at half-maximal effect)
Summary of the method: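 Cells plated first: CHO-K1, 1000 per well in 10% FBS medium, incubated overnight at 37C. Then 15-point compound titration added (final DMSO 0.76%) for 3 hr. Finally CellTiter-Glo added and luminescence read.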

[2] = qHTS RealTime-Glo MT Cell Viability Assay in HepG2 cells - 24 hour (AID 1224867); also: nearly all actives have a fitted effect of over 50% in size
Summary of the method: (§1)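 HepG2 cells were seeded at 600 cells/well together with NanoLuc luciferase and a cell-permeant prosubstrate, preincubated 5 h at 37 C/5% CO2, then pin-dosed with compounds in DMSO. Nonlytic luminescence from viable cells was read at each time point.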

[3] = A CellTox Green Cytotoxicity Assay to monitor cytotoxicity in HEK293 cells - 0 hour (AID 1224869); also: nearly all actives have a fitted effect of over 50% in size
Summary of the method: (§2)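 Real-time, in one plate: 600 HEK293 cells/well with dead-cell DNA dye, pinned compound after 5 h, 37 C incubation over 40 h; viable cells give no appreciable fluorescence.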

[4] = qHTS RealTime-Glo MT Cell Viability Assay in HepG2 cells - 40 hour (AID 1224870); also: nearly all actives have a fitted effect of over 50% in size
Summary of the method: (§3)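 Real-time viability: cells seeded at 600 per well together with NanoLuc and cell-permeant prosubstrate, compounds added after 5 h incubation. Luminescence tracked at 0, 8, 16, 24, 32 and 40 h of exposure.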

[5] = A CellTox Green Cytotoxicity Assay to monitor cytotoxicity in HEK293 cells - 40 hour (AID 1224871); also: nearly all actives have a fitted effect of over 45% in size
Summary of the method: as §2

[6] = qHTS RealTime-Glo MT Cell Viability Assay in HepG2 cells - 8 hour (AID 1224873); also: nearly all actives have a fitted effect of over 55% in size
Summary of the method: as §3

[7] = A CellTox Green Cytotoxicity Assay to monitor cytotoxicity in HEK293 cells - 24 hour (AID 1224875); also: series mostly up to about 77 µM; nearly all actives have a fitted effect of over 45% in size
Summary of the method: as §2

[8] = A CellTox Green Cytotoxicity Assay to monitor cytotoxicity in HepG2 cells - 16 hour (AID 1224876); also: nearly all actives have a fitted effect of over 45% in size
Summary of the method: (§4)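 Cytotoxicity was tracked as dead-cell DNA fluorescence in HepG2 cells treated with test compounds at 37 C; each time-point value comes from one kinetic series spanning 0, 8, 16, 24, 32 and 40 h.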

[9] = qHTS RealTime-Glo MT Cell Viability Assay in HepG2 cells - 32 hour (AID 1224877); also: nearly all actives have a fitted effect of over 55% in size
Summary of the method: as §1

[10] = A CellTox Green Cytotoxicity Assay to monitor cytotoxicity in HepG2 cells - 24 hour (AID 1224878); also: nearly all actives have a fitted effect of over 45% in size
Summary of the method: as §4

[11] = A CellTox Green Cytotoxicity Assay to monitor cytotoxicity in HepG2 cells - 40 hour (AID 1224879); also: nearly all actives have a fitted effect of over 40% in size; also: potency is read from the fitted curve at half-maximal effect
Summary of the method: as §4

[12] = A CellTox Green Cytotoxicity Assay to monitor cytotoxicity in HepG2 cells - 0 hour (AID 1224882); also: nearly all actives have a fitted effect of over 35% in size
Summary of the method: as §4

[13] = A CellTox Green Cytotoxicity Assay to monitor cytotoxicity in HepG2 cells - 32 hour (AID 1224883); also: nearly all actives have a fitted effect of over 50% in size; also: potency is read from the fitted curve at half-maximal effect
Summary of the method: as §4

[14] = qHTS RealTime-Glo MT Cell Viability Assay in HEK293 cells - 32 hour (AID 1224868); also: nearly all actives have a fitted effect of over 50% in size; also: potency is read from the fitted curve at half-maximal effect
Summary of the method: (§5)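 HEK293 cells were seeded at 600 cells/well together with NanoLuc luciferase and cell-permeant prosubstrate, preincubated 5 h at 37 C/5% CO2, then given compound in DMSO by pintool. Luminescence from viable-cell prosubstrate reduction was read repeatedly over 40 h.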

[15] = qHTS RealTime-Glo MT Cell Viability Assay in HEK293 cells - 40 hour (AID 1224874); conditions: RealTime-Glo luminescence; max response: active compounds read low; also: nearly all actives have a fitted effect of over 50% in size; also: potency is read from the fitted curve at half-maximal effect
Summary of the method: (§6)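 Kinetic, non-lysing viability readout. Seed HEK293 (600/well) with reagent, incubate 5 h at 37 C/5% CO2, pin 23 nL compound in DMSO, incubate at 37 C, read luminescence at 0, 8, 16, 24, 32, 40 h.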

[16] = qHTS RealTime-Glo MT Cell Viability Assay in HEK293 cells - 0 hour (AID 1224880)
Summary of the method: as §6

[17] = A CellTox Green Cytotoxicity Assay to monitor cytotoxicity in HEK293 cells - 32 hour (AID 1224881); also: nearly all actives have a fitted effect of over 40% in size
Summary of the method: as §2

[18] = qHTS RealTime-Glo MT Cell Viability Assay in HEK293 cells - 16 hour (AID 1224872); also: nearly all actives have a fitted effect of over 50% in size; also: potency is read from the fitted curve at half-maximal effect
Summary of the method: as §5

Row | SMILES | Potency [1] | Potency [2] | Potency [3] | Potency [4] | Potency [5] | Potency [6] | Potency [7] | Potency [8] | Potency [9] | Potency [10] | Potency [11] | Potency [12] | Potency [13] | Potency [14] | Potency [15] | Potency [16] | Potency [17] | Potency [18] | max response [15]
1 | O=C(N[C@H](CO)[C@H](O)c1ccc([N+](=O)[O-])cc1)C(Cl)Cl | inactive | inactive | inactive | inactive | inactive | inactive | inactive | inactive | inactive | inactive | inactive | inactive | inactive | – | – | – | – | – | –
2 | O=C(NCc1ncc(C(F)(F)F)cc1Cl)c1c(Cl)cccc1Cl | inactive | inactive | inactive | inactive | – | inactive | inactive | inactive | inactive | inactive | 17.4 µM (active) | inactive | 21.9 µM (active) | 21.9 µM (active) | 19.5 µM (active) | inactive | inactive | – | –
3 | C/C(=C\c1ccc(C(=O)O)cc1)c1ccc2c(c1)C(C)(C)CCC2(C)C | inactive | inactive | inactive | inactive | inactive | inactive | inactive | inactive | inactive | – | inactive | – | inactive | – | – | inactive | inactive | inactive | -17.3%
4 | CCCCCCCC/C=C\CCCCCCCC(=O)N(CCO)CCO | 113 µM (active) | inactive | inactive | inactive | – | inactive | – | inactive | – | – | – | inactive | – | 43.5 µM (active) | 43.5 µM (active) | inactive | – | 43.5 µM (active) | –
5 | c1ccc2cc3c4ccccc4c4ccccc4c3cc2c1 | 101 µM (active) | inactive | inactive | inactive | – | inactive | inactive | inactive | – | – | 13.9 µM (active) | – | 13.9 µM (active) | inactive | – | inactive | – | inactive | -2.98%
6 | c1ccc2c(c1)-c1ccc3ccc4cccc5cc-2c1c3c45 | inactive | inactive | – | inactive | – | inactive | inactive | inactive | inactive | – | 9.52 µM (active) | inactive | – | inactive | – | inactive | – | inactive | 8.42%
7 | CC(C)(c1ccc(Oc2ccc(N)cc2)cc1)c1ccc(Oc2ccc(N)cc2)cc1 | 80 µM (active) | inactive | inactive | inactive | inactive | – | inactive | inactive | – | inactive | inactive | inactive | inactive | – | 21.9 µM (active) | inactive | inactive | – | –
8 | CC(C=O)c1ccccc1 (stereo not drawn) | inactive | inactive | inactive | inactive | – | inactive | inactive | inactive | inactive | – | inactive | inactive | inactive | – | – | inactive | inactive | inactive | -16.6%
9 | Cc1ccc2nc(-c3ccc(N)cc3)sc2c1S(=O)(=O)O | inactive | inactive | inactive | inactive | inactive | inactive | inactive | inactive | inactive | inactive | inactive | inactive | inactive | – | – | inactive | inactive | inactive | -21.6%
10 | CCOc1nc(F)cc2nc(S(=O)(=O)Nc3c(Cl)cccc3C(=O)OC)nn12 | inactive | inactive | inactive | inactive | – | inactive | inactive | inactive | inactive | inactive | inactive | inactive | inactive | inactive | – | inactive | inactive | – | 9.81%
11 | C/C=C/C(=O)OCC(C)C | inactive | inactive | inactive | inactive | inactive | inactive | inactive | inactive | inactive | inactive | inactive | inactive | inactive | – | – | inactive | inactive | inactive | 5.85%
12 | CC1=C(/C=C/C(C)=C/C=C/C(C)=C\C(=O)O)C(C)(C)CCC1 | inactive | inactive | inactive | inactive | – | inactive | – | inactive | inactive | – | 55.1 µM (active) | inactive | – | – | – | inactive | – | inactive | –
13 | CC(C)c1ccc2sc3ccccc3c(=O)c2c1 | 50.5 µM (active) | inactive | inactive | inactive | inactive | inactive | inactive | inactive | inactive | inactive | 19.5 µM (active) | – | inactive | – | – | inactive | – | – | –
14 | CCn1c2ccccc2c2ccccc21 | inactive | inactive | inactive | inactive | – | inactive | inactive | inactive | inactive | inactive | inactive | inactive | inactive | – | – | inactive | inactive | – | -15.2%
15 | Cc1ccc(C=O)cc1 | inactive | inactive | inactive | inactive | – | inactive | inactive | inactive | inactive | inactive | inactive | inactive | inactive | – | – | inactive | – | – | 7.49%
